From PubChem BioAssay (Tox21)
Values joined by “and” are separate entries in the source; they are usually repeats but may differ in a detail not shown here. Equal values may be shown once. Inconclusive results are not listed. Where a structure was tested more than once in an assay, its records may differ in their call. Active and inactive are the calls of the source. Unless noted, calls follow the shape of the dose curve; as a rule, active = well fitted curve in the direction sought with a large enough effect in the repeat runs; inconclusive = weak or mixed curves; inactive = no such curve, though single readings can be large; an effect the other way counts as inactive or inconclusive.

Tests used:
[1] = qHTS assay for small molecule agonists of the p53 signaling pathway (AID 651631; calls by dose curve; also: nearly all actives have a fitted effect of over 15% in size; also: potency is read from the fitted curve at half-maximal effect)
Procedure, shortened: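 HCT-116 cells carrying a stable p53 response element–beta-lactamase reporter were plated, rested 5 h at 37 °C, then exposed to compound in DMSO for 16 h at 37 °C; reporter activity was read as FRET substrate fluorescence after 2 h at room temperature.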

[2] = qHTS assay for small molecules that induce genotoxicity in human embryonic kidney cells expressing luciferase-tagged ATAD5 (AID 651632); also: nearly all actives have a fitted effect of over 15% in size
Procedure, shortened: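 ATAD5-luc HEK293T, 2,000 cells/well; cpd or DMSO pin-transferred; 16 hr, 37C/5% CO2; Amplite 30 min RT; luminescence.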

[3] = qHTS assay for small molecule agonists of the p53 signaling pathway - cell viability (AID 651633; calls by dose curve; also: series mostly up to about 83 µM; nearly all actives have a fitted effect of over 30% in size)
Procedure, shortened: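 p53RE-bla cells, seeded at 4,000 per well and rested 5 h at 37 C/5% CO2, received compounds in DMSO for 16 h at 37 C. CellTiter-Glo was then added, and luminescence was read after 30 min at room temperature to gauge cytotoxicity.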

[4] = qHTS assay for small molecules that induce genotoxicity in human embryonic kidney cells expressing luciferase-tagged ATAD5 - cell viability (AID 651634; calls by dose curve; also: nearly all actives have a fitted effect of over 25% in size)
Procedure, shortened: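 Fluorescence from CellTiter-Fluor, reporting protease activity within live cells, served as the viability read-out. HEK293T cells carrying luciferase-tagged ATAD5 had been treated with compound for 15.5 hr at 37C.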

[5] = qHTS assay for small molecule disruptors of the mitochondrial membrane potential - cell viability (AID 720634; calls by dose curve;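 also: human HepG2 liver cancer cells; series mostly up to about 83 µM; nearly all actives have a fitted effect of over 20% in size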)
Procedure, shortened: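 Cells: HepG2, 2,000/well, attached overnight. Compound 1 hr, 37 C/5% CO2. +m-MPI dye, +CellTiter-Glo 30 min RT. Readout: luminescence (ATP).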

[6] = qHTS assay for small molecule disruptors of the mitochondrial membrane potential (AID 720635); also: potency is read from the fitted curve at half-maximal effect
Procedure, shortened: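 HepG2 cells (2,000/well) attached overnight at 37C, then took compound for 1 hr at 37C, 5% CO2. Mito-MPS dye was added for 30 min; fluorescence was read at 490/535 nm (monomers) and 540/590 nm (aggregates).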

[7] = qHTS assay to test for compound auto fluorescence at 590 nm (red) in HepG2 cells (AID 720674)
Procedure, shortened: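 Rose Bengal sodium served as the red fluorophore standard. HepG2 monolayers (overnight attachment, MEM with 10% FBS) were exposed to test compounds for 1 hr at 37 C and read at Ex 540/Em 590 nm.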

[8] = qHTS assay to test for compound auto fluorescence at 535 nm (green) in HepG2 cells (AID 720675)
[9] = qHTS assay to test for compound auto fluorescence at 460 nm (blue) in HEK293 cells (AID 720678)
Procedure, shortened: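 HEK293 cells (2,000/well, medium with 10% dialyzed FBS) attached 4-5 hr, then exposed to compound overnight at 37C, 5% CO2. Blue fluorescence read at 405/460 nm, with triamterene as reference fluorophore.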

[10] = qHTS assay to test for compound auto fluorescence at 590 nm (red) in HEK293 cells (AID 720679)
Procedure, shortened: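 HEK293 cells (2,000/well, 10% dialyzed FBS) attached 4-5 hr, then dosed with compound or DMSO and incubated overnight at 37C, 5% CO2. Red fluorescence read at 540/590 nm, Rose Bengal sodium as reference fluorophore.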

[11] = qHTS assay to test for compound auto fluorescence at 535 nm (green) in HEK293 cells (AID 720680)
[12] = qHTS assay to test for compound auto fluorescence at 460 nm (blue) in HEK293 cell free culture (AID 720681)
Procedure, shortened: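 Test compounds were pinned into cell-free culture medium (DMEM with 10% FBS) and fluorescence was read directly at Ex/Em 405/460 nm. Signals were expressed as fluorescence equivalents of triamterene, with DMSO vehicle as control.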

[13] = qHTS assay to test for compound auto fluorescence at 535 nm (green) in HEK293 cell free culture (AID 720682)
Procedure, shortened: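 Read-out: 485/535 nm fluorescence intensity, calibrated against fluorescein. Medium only (DMEM + 10% FBS, no cells); test compound or DMSO vehicle added by pintool before plate reading.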

[14] = qHTS assay to test for compound auto fluorescence at 590 nm (red) in HEK293 cell free culture (AID 720683)
Procedure, shortened: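 Tox21 10K library compounds were pinned into cell-free DMEM with 10% FBS and fluorescence was read at excitation 540 nm. Activity is expressed as Rose Bengal sodium equivalency.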

[15] = qHTS assay to test for compound auto fluorescence at 590 nm (red) in HepG2 cell free culture (AID 720684)
Procedure, shortened: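 Measured in medium alone (MEM containing 10% FBS) following pintool addition of compound; emission at 590 nm with 540 nm excitation, referenced to Rose Bengal sodium.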

[16] = qHTS assay to test for compound auto fluorescence at 460 nm (blue) in HepG2 cell free culture (AID 720685)
Procedure, shortened: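 Compound (23 nL) or DMSO pinned into cell-free MEM with 10% FBS; blue fluorescence read at 405/460 nm excitation/emission, expressed as auto-fluorescence equivalency to triamterene.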

[17] = qHTS assay to test for compound auto fluorescence at 535 nm (green) in HepG2 cell free culture (AID 720686)
[18] = qHTS assay to test for compound auto fluorescence at 460 nm (blue) in HepG2 cells (AID 720687)
Procedure, shortened: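 Cells (2,000/well in MEM with 10% FBS) attached overnight at 37 C, then were exposed to compound or DMSO for 1 hr at 37 C, 5% CO2. Fluorescence read at Ex/Em 405/460 nm, expressed as triamterene-equivalent signal.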

[19] = target: Glucocorticoid receptor (Homo sapiens) (UniProt P04150); test: qHTS assay to identify small molecule agonists of the glucocorticoid receptor (GR) signaling pathway (AID 720691; active = well fitted activation curve with a large enough effect in the signal ratio in the repeat runs, not every such curve was filed as active; the % refers to the signal ratio)
Procedure, shortened: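 Fluorescence intensity from LiveBLAzer B/G FRET substrate (2 h, room temperature) reports beta-lactamase expression driven by the glucocorticoid response element in GR-bla HeLa cells after 18 h compound exposure at 37 C.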

[20] = target: Glucocorticoid receptor (Homo sapiens) (UniProt P04150); test: qHTS assay to identify small molecule antagonists of the glucocorticoid receptor (GR) signaling pathway (AID 720692; active = well fitted inhibition curve with a large enough effect in the signal ratio in the repeat runs, not every such curve was filed as active; the % refers to the signal ratio)
Procedure, shortened: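 HeLa GR-bla cells; cmpd + dex 5 nM final, 18 h 37 C; LiveBLAzer B/G FRET substrate 2 h RT; fluorescence intensity read. Antagonist mode, qHTS.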

Measured: Potency

Glucocorticoid receptor (Homo sapiens), sequence (P04150 whole entry, looked up): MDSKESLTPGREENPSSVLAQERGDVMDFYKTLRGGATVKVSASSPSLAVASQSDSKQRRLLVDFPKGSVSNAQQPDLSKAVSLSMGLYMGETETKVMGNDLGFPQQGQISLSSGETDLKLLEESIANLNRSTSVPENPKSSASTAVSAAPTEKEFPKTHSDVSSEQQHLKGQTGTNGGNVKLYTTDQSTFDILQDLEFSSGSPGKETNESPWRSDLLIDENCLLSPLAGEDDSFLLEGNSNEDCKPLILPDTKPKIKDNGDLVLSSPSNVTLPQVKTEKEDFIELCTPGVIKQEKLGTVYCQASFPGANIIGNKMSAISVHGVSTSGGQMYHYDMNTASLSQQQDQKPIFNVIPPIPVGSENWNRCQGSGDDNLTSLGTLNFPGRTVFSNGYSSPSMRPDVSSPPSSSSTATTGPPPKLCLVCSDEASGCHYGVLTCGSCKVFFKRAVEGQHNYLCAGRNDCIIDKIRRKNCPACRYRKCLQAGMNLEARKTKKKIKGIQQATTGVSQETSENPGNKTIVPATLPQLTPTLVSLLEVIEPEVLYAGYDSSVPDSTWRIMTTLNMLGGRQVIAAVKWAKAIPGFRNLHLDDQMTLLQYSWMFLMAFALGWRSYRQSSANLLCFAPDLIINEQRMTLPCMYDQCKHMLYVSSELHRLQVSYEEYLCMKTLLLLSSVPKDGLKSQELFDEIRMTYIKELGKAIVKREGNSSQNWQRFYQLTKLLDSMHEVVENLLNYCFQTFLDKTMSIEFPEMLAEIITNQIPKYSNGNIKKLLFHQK

O=C/C=C/c1ccccc1
inactive: all assays above

Nc1nc(N)nc(NC2CC2)n1
inactive: all assays above

CNCC(O)c1ccc(O)cc1 (stereo not drawn)
inactive: all assays above

O=C(O)CCCc1ccc(N(CCCl)CCCl)cc1
active: [1] 23.7 µM and 61.4 µM and 34.4 µM
not listed: [19] | [20]
inactive: all other assays above

Nc1cccc(Cl)c1
not listed: [19] | [20]
inactive: all other assays above

Cl[C@H]1OCCO[C@@H]1Cl
not listed: [20]
inactive: all other assays above

CCOP(=S)(OCC)Oc1ccc([N+](=O)[O-])cc1
55.1 µM (active) and inactive: [6]
inactive: all other assays above

N#Cc1ccccn1
not listed: [19] | [20]
inactive: all other assays above

CCOC(=O)CC(SP(=O)(OC)OC)C(=O)OCC (stereo not drawn)
inactive: all assays above

COC(C)(C)CCCC(C)C/C=C/C(C)=C/C(=O)OC(C)C (stereo not drawn)
inactive and 21.3 µM (active): [6]
not listed: [19] | [20]
inactive: all other assays above

CC(C)c1cccc(C(C)C)c1O
active: [6] 54.3 µM and 61.1 µM
not listed: [19] | [20]
inactive: all other assays above

CNC(=O)Oc1cccc2ccccc12
active: [6] 13.3 µM
not listed: [19] | [20]
inactive: all other assays above

Cc1ccccc1N
not listed: [19] | [20]
inactive: all other assays above

Cc1ccc(N)cc1
not listed: [19] | [20]
inactive: all other assays above
